# Experimental data taken from PMC7862700, “An all-to-all approach to the identification of sequence-specific readers for epigenetic DNA modifications on cytosine”.
# How the values were obtained:
# Assay in all cases: DAPPL (digital affinity profiling via proximity ligation, sequencing); 10 mM Tris-HCl pH 7.5, 50 mM NaCl, 1 mM DTT, 4% glycerol, room temperature, 30 min; GST-TFs on glutathione beads, 16-mer random dsDNA library, 0.1% formaldehyde crosslink after washing; high values mean tight binding
# [1] = molecular target: T1, FEV (Homo sapiens, UniProt Q99581 1-238); conditions: protein: recombinant; tags: N-terminal GST; dsDNA, one strand shown
# T1 sequence: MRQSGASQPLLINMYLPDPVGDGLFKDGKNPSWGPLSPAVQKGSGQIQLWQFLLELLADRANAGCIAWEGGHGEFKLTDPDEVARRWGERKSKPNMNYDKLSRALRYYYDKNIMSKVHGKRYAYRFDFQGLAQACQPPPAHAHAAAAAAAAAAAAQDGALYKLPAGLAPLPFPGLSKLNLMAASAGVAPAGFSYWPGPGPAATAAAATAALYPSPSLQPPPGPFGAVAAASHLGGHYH
# Summary of the method: (§1)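 Binding signal is defined as a hexamer's read frequency for one factor over its frequency for the tag-only sample. To obtain reads, GST-fused human transcription factors were expressed in yeast, captured on glutathione beads, barcoded with DNA and pooled with that sample. Pools met 200 nmole of a 16-mer random double-stranded DNA library in Tris/NaCl/DTT/glycerol buffer for 30 min at room temperature before washing, 0.1% formaldehyde crosslinking, proximity ligation (BsaI/T4 ligase, 1 h, 37 °C), PCR and Illumina NextSeq500 sequencing.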
# [2] = molecular target: ETV5 (Homo sapiens, UniProt P41161 1-510); conditions: protein: recombinant; tags: N-terminal GST; dsDNA, one strand shown
# Sequence of ETV5 (P41161 whole entry): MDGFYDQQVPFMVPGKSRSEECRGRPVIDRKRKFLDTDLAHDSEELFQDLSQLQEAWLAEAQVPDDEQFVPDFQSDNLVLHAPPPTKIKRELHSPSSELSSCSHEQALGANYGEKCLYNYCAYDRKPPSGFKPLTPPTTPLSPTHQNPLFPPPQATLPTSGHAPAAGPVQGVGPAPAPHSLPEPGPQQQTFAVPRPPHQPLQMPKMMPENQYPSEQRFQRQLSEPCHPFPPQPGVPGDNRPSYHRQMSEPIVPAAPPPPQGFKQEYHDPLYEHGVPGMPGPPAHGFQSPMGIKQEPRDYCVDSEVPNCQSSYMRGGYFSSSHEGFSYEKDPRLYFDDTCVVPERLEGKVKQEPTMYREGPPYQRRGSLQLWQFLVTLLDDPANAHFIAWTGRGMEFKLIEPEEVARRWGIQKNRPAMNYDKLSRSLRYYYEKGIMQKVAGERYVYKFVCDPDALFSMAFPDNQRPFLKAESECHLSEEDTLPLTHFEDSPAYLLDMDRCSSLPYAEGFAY
# Summary of the method: as §1
# [3] = molecular target: HSF1 (Homo sapiens, UniProt Q00613 1-529); conditions: protein: recombinant; tags: N-terminal GST; chain copies: 3; dsDNA, one strand shown
# Sequence of HSF1 (Q00613 whole entry): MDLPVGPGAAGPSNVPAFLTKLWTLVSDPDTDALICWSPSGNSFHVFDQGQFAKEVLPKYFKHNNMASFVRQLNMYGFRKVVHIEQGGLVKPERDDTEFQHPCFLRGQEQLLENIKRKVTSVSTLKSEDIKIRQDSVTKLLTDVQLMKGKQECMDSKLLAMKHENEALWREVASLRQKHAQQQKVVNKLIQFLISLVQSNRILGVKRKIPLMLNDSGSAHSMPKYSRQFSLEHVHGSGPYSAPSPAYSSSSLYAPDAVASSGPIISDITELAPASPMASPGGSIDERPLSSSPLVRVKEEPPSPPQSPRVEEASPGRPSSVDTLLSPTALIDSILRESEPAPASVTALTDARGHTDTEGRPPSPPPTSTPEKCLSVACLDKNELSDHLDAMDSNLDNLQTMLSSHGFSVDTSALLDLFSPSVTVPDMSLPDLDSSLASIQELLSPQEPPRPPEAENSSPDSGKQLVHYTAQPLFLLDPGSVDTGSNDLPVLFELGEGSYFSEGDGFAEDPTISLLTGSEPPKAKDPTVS
# Summary of the method: as §1
# [4] = molecular target: T2, SPIC (Homo sapiens, UniProt Q8N5J4 1-248); conditions: protein: recombinant; tags: N-terminal GST; dsDNA, one strand shown
# T2 sequence: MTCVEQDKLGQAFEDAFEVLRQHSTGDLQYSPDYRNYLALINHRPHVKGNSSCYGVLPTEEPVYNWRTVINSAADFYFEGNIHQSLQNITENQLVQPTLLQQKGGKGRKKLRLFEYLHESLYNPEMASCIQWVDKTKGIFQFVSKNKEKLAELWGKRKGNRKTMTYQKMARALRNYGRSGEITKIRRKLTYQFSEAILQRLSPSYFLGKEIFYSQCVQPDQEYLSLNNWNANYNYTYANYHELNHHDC
# Summary of the method: as §1
# [5] = molecular target: ELF4 (Homo sapiens, UniProt Q99607 1-663); conditions: protein: recombinant; tags: N-terminal GST; dsDNA, one strand shown
# Sequence of ELF4 (Q99607 whole entry): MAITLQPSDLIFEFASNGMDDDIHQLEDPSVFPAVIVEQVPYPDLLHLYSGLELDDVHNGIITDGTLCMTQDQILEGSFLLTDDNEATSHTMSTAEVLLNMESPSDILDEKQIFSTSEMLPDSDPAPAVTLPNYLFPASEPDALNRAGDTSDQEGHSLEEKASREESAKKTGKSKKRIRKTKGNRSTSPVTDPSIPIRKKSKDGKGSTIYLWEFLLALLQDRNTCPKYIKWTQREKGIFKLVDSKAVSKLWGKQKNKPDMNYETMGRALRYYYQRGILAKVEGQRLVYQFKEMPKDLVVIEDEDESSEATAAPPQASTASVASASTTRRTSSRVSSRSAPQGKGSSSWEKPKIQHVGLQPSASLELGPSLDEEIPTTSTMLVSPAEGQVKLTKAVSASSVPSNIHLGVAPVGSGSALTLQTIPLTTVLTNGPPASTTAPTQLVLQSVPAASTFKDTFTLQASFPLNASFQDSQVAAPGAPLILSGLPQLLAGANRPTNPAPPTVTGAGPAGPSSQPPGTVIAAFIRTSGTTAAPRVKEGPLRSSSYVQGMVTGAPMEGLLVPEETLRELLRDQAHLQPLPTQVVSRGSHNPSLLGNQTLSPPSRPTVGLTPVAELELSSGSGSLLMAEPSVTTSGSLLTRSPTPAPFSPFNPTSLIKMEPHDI
# Summary of the method: as §1
# [6] = molecular target: T3, ELK4 (Homo sapiens, UniProt P28324-2 1-405); conditions: protein: recombinant; tags: N-terminal GST; dsDNA, one strand shown
# T3 sequence: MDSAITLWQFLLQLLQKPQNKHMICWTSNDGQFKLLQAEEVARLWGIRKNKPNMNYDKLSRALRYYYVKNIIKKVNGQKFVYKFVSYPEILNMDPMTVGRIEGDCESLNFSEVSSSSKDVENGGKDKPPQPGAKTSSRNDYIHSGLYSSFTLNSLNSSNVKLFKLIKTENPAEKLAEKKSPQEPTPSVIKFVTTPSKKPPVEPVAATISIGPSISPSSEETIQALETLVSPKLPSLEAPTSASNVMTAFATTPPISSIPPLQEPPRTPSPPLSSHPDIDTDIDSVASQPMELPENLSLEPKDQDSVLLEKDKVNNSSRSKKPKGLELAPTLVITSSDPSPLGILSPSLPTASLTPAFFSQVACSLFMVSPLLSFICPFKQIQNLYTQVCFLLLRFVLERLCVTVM
# Summary of the method: as §1
# [7] = molecular target: T4, ETV2 (Homo sapiens, UniProt O00321 1-342); conditions: protein: recombinant; tags: N-terminal GST; dsDNA, one strand shown
# T4 sequence: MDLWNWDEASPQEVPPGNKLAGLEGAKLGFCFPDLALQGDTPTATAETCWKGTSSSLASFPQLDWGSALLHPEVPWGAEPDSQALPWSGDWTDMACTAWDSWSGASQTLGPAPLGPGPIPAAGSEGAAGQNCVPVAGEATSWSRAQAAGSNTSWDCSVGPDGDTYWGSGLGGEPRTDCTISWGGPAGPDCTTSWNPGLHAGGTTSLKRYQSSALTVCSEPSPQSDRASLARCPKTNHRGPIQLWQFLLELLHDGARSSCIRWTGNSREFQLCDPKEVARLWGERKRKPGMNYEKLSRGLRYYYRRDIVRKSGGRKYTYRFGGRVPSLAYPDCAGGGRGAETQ
# Summary of the method: as §1
# [8] = molecular target: T5, ELF3 (Homo sapiens, UniProt P78545 1-371); conditions: protein: recombinant; tags: N-terminal GST; dsDNA, one strand shown
# T5 sequence: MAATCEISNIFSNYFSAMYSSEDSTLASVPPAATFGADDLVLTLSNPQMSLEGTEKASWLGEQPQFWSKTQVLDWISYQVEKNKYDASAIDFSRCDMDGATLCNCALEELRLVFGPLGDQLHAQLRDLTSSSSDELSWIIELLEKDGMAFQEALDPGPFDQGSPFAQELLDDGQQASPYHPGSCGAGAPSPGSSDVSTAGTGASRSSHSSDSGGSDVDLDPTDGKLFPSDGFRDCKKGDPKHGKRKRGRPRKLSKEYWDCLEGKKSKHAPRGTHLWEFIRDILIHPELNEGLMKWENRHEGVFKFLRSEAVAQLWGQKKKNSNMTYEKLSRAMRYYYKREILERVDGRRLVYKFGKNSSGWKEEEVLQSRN
# Summary of the method: as §1
# [9] = molecular target: CRX (Homo sapiens, UniProt O43186 1-299); conditions: protein: recombinant; tags: N-terminal GST; dsDNA, one strand shown
# Sequence of CRX (O43186 whole entry): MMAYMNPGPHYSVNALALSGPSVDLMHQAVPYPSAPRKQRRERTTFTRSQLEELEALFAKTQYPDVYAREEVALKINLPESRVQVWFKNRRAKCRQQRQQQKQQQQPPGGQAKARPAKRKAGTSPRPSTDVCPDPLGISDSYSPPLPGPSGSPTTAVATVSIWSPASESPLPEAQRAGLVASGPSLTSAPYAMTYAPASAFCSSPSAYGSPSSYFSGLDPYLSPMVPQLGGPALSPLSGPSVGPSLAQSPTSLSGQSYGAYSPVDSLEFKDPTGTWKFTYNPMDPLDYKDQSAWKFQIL
# Summary of the method: as §1
# [10] = molecular target: ETV1 (Homo sapiens, UniProt P50549 1-477); conditions: protein: recombinant; tags: N-terminal GST; dsDNA, one strand shown
# Sequence of ETV1 (P50549 whole entry): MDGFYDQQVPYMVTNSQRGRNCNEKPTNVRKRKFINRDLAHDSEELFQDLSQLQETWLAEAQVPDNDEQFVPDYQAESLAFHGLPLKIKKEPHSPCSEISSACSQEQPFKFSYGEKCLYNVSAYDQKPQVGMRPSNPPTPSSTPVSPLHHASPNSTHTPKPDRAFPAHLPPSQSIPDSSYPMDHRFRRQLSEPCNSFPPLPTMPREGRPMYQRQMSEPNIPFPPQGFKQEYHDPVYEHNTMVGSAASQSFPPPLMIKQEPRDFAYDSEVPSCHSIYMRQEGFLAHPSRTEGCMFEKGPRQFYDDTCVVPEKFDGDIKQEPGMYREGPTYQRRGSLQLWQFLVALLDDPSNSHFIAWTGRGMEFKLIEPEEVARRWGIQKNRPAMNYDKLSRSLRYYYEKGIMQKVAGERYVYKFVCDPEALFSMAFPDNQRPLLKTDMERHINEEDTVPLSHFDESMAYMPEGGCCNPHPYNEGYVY
# Summary of the method: as §1
# [11] = molecular target: T6, ERF (Homo sapiens, UniProt P50548 1-548); conditions: protein: recombinant; tags: N-terminal GST; dsDNA, one strand shown
# T6 sequence: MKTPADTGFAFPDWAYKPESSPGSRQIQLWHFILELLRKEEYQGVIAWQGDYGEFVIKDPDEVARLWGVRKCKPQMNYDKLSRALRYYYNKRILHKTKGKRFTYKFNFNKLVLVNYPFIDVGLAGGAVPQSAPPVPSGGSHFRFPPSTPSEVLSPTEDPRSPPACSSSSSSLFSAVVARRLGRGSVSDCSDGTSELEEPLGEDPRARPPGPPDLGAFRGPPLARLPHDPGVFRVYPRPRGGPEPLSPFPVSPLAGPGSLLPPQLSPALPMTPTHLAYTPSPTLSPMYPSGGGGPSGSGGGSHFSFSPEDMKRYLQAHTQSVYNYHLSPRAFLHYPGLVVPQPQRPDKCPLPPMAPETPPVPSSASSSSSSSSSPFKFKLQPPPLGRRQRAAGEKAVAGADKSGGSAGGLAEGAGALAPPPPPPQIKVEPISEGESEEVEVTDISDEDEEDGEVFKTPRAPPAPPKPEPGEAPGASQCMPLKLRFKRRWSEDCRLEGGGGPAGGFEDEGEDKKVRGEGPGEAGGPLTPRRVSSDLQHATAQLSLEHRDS
# Summary of the method: as §1
# [12] = molecular target: T7, ETV3L (Homo sapiens, UniProt Q6ZN32 1-361); conditions: protein: recombinant; tags: N-terminal GST; dsDNA, one strand shown
# T7 sequence: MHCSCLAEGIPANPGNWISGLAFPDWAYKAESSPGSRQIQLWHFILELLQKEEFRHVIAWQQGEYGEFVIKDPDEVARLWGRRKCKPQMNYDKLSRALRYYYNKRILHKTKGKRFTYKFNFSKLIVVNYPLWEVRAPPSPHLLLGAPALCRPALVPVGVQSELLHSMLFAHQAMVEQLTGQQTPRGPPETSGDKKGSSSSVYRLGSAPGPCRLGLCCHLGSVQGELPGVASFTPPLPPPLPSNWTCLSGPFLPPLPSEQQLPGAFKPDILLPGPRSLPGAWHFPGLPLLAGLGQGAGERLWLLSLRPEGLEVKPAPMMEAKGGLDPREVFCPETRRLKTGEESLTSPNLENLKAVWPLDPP
# Summary of the method: as §1
# [13] = molecular target: T8, ETS2 (Homo sapiens, UniProt P15036 1-469); conditions: protein: recombinant; tags: N-terminal GST; dsDNA, one strand shown
# T8 sequence: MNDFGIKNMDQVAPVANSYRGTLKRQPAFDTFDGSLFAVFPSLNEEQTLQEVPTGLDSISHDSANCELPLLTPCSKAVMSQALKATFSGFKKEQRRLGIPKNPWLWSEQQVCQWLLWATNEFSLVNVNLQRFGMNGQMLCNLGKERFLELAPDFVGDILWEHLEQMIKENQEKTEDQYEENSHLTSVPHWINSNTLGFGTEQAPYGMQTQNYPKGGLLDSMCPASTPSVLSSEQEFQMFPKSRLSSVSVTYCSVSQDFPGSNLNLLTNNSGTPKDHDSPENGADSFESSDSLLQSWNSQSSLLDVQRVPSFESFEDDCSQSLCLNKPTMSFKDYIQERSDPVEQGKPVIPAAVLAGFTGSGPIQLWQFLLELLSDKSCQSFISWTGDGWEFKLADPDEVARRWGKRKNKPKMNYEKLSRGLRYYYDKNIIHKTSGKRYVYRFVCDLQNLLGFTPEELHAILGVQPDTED
# Summary of the method: as §1
# [14] = molecular target: T9, SPDEF (Homo sapiens, UniProt O95238 1-335); conditions: protein: recombinant; tags: N-terminal GST; dsDNA, one strand shown
# T9 sequence: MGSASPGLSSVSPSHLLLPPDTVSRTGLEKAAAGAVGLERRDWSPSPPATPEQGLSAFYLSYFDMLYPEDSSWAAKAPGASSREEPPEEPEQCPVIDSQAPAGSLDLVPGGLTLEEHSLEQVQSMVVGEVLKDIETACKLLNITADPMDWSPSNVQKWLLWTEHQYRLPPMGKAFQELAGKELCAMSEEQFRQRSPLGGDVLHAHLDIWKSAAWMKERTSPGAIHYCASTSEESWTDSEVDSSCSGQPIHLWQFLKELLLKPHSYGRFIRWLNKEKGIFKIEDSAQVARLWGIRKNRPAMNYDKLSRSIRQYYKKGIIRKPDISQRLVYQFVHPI
# Summary of the method: as §1
# [15] = molecular target: T10, ETV7 (Homo sapiens, UniProt Q9Y603 1-341); conditions: protein: recombinant; tags: N-terminal GST; dsDNA, one strand shown
# T10 sequence: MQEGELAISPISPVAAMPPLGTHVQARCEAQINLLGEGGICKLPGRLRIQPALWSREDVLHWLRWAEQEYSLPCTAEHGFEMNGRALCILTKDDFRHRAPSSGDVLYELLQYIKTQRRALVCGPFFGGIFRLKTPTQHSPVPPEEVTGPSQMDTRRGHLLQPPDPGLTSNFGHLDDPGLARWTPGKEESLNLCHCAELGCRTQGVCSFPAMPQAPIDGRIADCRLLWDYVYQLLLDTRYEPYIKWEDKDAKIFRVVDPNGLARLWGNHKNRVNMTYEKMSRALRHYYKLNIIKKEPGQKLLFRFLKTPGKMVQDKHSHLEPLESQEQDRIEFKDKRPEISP
# Summary of the method: as §1
# [16] = molecular target: T11, ELF5 (Homo sapiens, UniProt Q9UKW6-2 1-255); conditions: protein: recombinant; tags: N-terminal GST; dsDNA, one strand shown
# T11 sequence: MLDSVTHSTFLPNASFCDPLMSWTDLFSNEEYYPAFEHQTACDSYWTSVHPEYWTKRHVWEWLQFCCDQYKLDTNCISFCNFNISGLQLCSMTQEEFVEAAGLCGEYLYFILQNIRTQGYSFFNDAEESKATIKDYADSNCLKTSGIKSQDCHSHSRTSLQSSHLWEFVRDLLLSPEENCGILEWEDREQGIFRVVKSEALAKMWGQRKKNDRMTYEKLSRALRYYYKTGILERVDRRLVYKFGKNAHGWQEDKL
# Summary of the method: as §1
# [17] = molecular target: T12, ETV3 (Homo sapiens, UniProt P41162-2 1-143); conditions: protein: recombinant; tags: N-terminal GST; dsDNA, one strand shown
# T12 sequence: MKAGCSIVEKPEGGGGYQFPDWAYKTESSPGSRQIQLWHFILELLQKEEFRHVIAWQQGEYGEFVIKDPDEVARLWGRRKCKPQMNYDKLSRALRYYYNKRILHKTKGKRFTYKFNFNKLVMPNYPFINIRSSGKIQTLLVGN
# Summary of the method: as §1
# [18] = molecular target: ETV6 (Homo sapiens, UniProt P41212 1-452); conditions: protein: recombinant; tags: N-terminal GST; dsDNA, one strand shown
# Sequence of ETV6 (P41212 whole entry): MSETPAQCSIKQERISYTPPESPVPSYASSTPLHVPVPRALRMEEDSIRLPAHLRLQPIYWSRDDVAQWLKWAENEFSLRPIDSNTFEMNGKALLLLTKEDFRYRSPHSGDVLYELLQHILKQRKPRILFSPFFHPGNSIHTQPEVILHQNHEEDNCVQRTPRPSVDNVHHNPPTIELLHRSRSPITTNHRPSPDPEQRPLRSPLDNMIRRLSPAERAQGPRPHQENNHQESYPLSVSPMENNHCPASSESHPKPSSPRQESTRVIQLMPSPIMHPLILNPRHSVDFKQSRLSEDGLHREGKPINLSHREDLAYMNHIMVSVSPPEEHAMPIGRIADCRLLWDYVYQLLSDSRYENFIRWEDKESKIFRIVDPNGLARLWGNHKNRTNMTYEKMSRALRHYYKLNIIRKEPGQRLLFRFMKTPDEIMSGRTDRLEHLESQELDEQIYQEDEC
# Summary of the method: as §1
sequence,measurement,setting,value
AAAATG,binding signal,[1],"1.16 fold enrichment (6-mer frequency, TF over GST control)"
same,binding signal,[2],"1.23 fold enrichment (6-mer frequency, TF over GST control)"
same,binding signal,[3],"1.15 fold enrichment (6-mer frequency, TF over GST control)"
same,binding signal,[4],"1.32 fold enrichment (6-mer frequency, TF over GST control)"
same,binding signal,[5],"1.26 fold enrichment (6-mer frequency, TF over GST control)"
same,binding signal,[6],"1.27 fold enrichment (6-mer frequency, TF over GST control)"
same,binding signal,[7],"1.31 fold enrichment (6-mer frequency, TF over GST control)"
same,binding signal,[8],"1.32 fold enrichment (6-mer frequency, TF over GST control)"
same,binding signal,[9],"1.1 fold enrichment (6-mer frequency, TF over GST control)"
same,binding signal,[10],"1.2 fold enrichment (6-mer frequency, TF over GST control)"
same,binding signal,[11],"1.21 fold enrichment (6-mer frequency, TF over GST control)"
same,binding signal,[12],"1.24 fold enrichment (6-mer frequency, TF over GST control)"
same,binding signal,[13],"1.21 fold enrichment (6-mer frequency, TF over GST control)"
same,binding signal,[14],"1.08 fold enrichment (6-mer frequency, TF over GST control)"
same,binding signal,[15],"1.28 fold enrichment (6-mer frequency, TF over GST control)"
same,binding signal,[16],"1.24 fold enrichment (6-mer frequency, TF over GST control)"
same,binding signal,[17],"1.2 fold enrichment (6-mer frequency, TF over GST control)"
same,binding signal,[18],"1.24 fold enrichment (6-mer frequency, TF over GST control)"
